Results published in article PMC4336329 (PLoS ONE, 2015).
Among all 310,000 compounds or so, about 14,000 (4.5%) showed an effect of 50% or more. Effects have a minus sign here. The list comes from a sample in which strong results are over-represented; it also holds similar structures and randomly drawn compounds.

biological target: human ether-à-go-go-related gene (hERG) potassium channel (human, UniProt Q12809); test: primary screen, population patch clamp on CHO cells stably expressing hERG; higher = less effect of the substance
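Further: peak tail current of the secondary pulse compared with the same well before compound.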

human ether-à-go-go-related gene (hERG) potassium channel, sequence (Q12809 whole entry, looked up): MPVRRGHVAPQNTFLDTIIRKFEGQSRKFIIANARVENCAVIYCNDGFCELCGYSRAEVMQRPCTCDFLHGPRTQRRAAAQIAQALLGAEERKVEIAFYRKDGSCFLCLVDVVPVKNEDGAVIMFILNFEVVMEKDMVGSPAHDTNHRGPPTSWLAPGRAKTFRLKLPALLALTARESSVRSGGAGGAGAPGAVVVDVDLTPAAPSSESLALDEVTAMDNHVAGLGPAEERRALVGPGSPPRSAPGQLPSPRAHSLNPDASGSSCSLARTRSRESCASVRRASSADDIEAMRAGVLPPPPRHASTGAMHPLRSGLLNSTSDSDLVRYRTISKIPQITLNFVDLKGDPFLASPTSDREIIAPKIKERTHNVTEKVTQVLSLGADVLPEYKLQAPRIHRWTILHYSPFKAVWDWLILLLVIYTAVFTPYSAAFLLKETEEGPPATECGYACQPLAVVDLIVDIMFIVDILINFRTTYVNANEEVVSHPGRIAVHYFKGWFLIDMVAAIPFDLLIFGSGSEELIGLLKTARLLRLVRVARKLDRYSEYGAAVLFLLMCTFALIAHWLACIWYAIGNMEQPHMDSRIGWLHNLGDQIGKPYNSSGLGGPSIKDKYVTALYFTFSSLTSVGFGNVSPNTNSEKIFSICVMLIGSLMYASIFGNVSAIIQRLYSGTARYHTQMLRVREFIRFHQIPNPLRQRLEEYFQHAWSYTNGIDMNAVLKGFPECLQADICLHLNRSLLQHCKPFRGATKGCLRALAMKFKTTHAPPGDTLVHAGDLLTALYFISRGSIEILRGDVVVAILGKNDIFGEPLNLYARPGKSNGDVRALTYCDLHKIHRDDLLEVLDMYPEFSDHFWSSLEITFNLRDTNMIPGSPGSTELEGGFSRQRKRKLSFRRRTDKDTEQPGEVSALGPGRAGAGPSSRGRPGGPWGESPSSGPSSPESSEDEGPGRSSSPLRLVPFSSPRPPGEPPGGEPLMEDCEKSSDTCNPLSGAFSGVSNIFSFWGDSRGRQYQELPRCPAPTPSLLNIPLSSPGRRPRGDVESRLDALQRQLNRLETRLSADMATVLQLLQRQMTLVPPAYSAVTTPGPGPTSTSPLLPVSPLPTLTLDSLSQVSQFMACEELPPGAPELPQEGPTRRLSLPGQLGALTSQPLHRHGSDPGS

For `Cc1[nH]n(-c2ccccc2)c(=O)c1N=Nc1ccccc1C(=O)O`, which “hERG current change (%, negative = inhibition) at 10uM” value is on record?
The value was 1.85%.

Which “hERG current change (%, negative = inhibition) at 10uM” value does the source give for `O=C1CN(C(=O)COc2ccc(F)cc2Cl)c2ccccc2N1` here?
Its value is -19.5%.

How did the “hERG current change (%, negative = inhibition) at 10uM” value turn out when `Cc1cccc2cc(CN(Cc3ccco3)C(=O)NC3CCCCC3)c(=O)[nH]c12` was run?
The value was -38.9%.

Which “hERG current change (%, negative = inhibition) at 10uM” value does the source give for `CN(CC(=O)Nc1ccccc1Br)C(=O)CCc1nc2ccccc2c(=O)[nH]1` here?
Its value is -15.8%.

Which “hERG current change (%, negative = inhibition) at 10uM” value does the source give for `Cc1ccc2[nH]c(=O)c(CN(CCO)C(=O)NCc3ccccc3)cc2c1` here?
The value was 7.55%.

Which “hERG current change (%, negative = inhibition) at 10uM” value does the source give for `NC12CC3CC(C1)CC(CC(=O)O)(C3)C2` here?
The value was 10.8%.

How did the “hERG current change (%, negative = inhibition) at 10uM” value turn out when `O=C(NCC(c1ccco1)N1CCCCC1)c1cccc(S(=O)(=O)Nc2ccccc2Cl)c1` (stereo not shown) was run?
Its value is -2.33%.

`CCCN1CCC(NC(=O)Nc2cc(Cl)ccc2OC)CC1` was tested. Which “hERG current change (%, negative = inhibition) at 10uM” value did it give?
The value was -19.1%.

How did the “hERG current change (%, negative = inhibition) at 10uM” value turn out when `Cc1nnc2ccc(-c3cccc(NC(=O)c4ccco4)c3)nn12` was run?
The value was -5.08%.

With `O=C(Nc1ccc[n+](CC(=O)c2cccc3ccccc23)c1)c1ccccc1.[Br-]` as the compound, how does the “hERG current change (%, negative = inhibition) at 10uM” value read?
Its value is -58.9%.

With `O=C(COC(=O)c1ccccn1)Nc1ccc2c(c1)OCO2` as the compound, how does the “hERG current change (%, negative = inhibition) at 10uM” value read?
Its value is -65.5%.

Which “hERG current change (%, negative = inhibition) at 10uM” value does the source give for `CCCCN1CC[C@H]2C=CC[C@@H](C(=O)NCc3ccc(OC)cc3)[C@H]2C1=O` here?
Its value is 2.71%.

With `CC(C)(C)C(=O)NC(=S)Nc1cc(C(=O)O)ccc1Cl` as the compound, how does the “hERG current change (%, negative = inhibition) at 10uM” value read?
The value was 4.5%.

For `CCCCN(C)CCNC(=O)CN1C(=O)CSc2ccc(S(=O)(=O)N3CCCC3)cc21`, which “hERG current change (%, negative = inhibition) at 10uM” value is on record?
The value was -3.28%.

`Cc1ccc(SCC(=O)Nc2ccc(N3CCN(c4ccccc4)CC3)c(F)c2)cc1` was tested. Which “hERG current change (%, negative = inhibition) at 10uM” value did it give?
The value was 10.3%.

How did the “hERG current change (%, negative = inhibition) at 10uM” value turn out when `O=S(=O)(c1ccc(F)cc1)N1CCC(O)(c2ccc3c(c2)OCO3)CC1` was run?
The value was -42%.

How did the “hERG current change (%, negative = inhibition) at 10uM” value turn out when `CCCCN1C[C@H](Cc2ccccc2)[C@@H](CC(=O)NCc2ccc(OC)cc2)C1=O` was run?
The value was -61.8%.

For `Cc1ccc(-c2noc(C3CCCN(C(=O)c4ccccc4Br)C3)n2)cc1` (stereo not shown), which “hERG current change (%, negative = inhibition) at 10uM” value is on record?
Its value is 0.00198%.

For `Cc1cccc(-c2nc3c(c(SCC(=O)N(C)C)n2)CCCC3)c1`, which “hERG current change (%, negative = inhibition) at 10uM” value is on record?
The value was -21.5%.

Which “hERG current change (%, negative = inhibition) at 10uM” value does the source give for `Cc1cccn2c(=O)c3cc(C(=O)NCCc4ccccc4)c(=N)n(CC4CCCO4)c3nc12` (stereo not shown) here?
The value was -82.3%.

With `CN1CCN(C=NC2=NN(c3cccc(C(F)(F)F)c3)CC2)CC1` as the compound, how does the “hERG current change (%, negative = inhibition) at 10uM” value read?
Its value is -23.9%.

For `O=C(c1ccncc1)N1CCN(S(=O)(=O)c2ccccc2Br)CC1`, which “hERG current change (%, negative = inhibition) at 10uM” value is on record?
Its value is 4.86%.

For `COc1cc2c(c(OC)c1OC)-c1c(cc3c(c1OC)OCO3)[C@@H](OC(C)=O)[C@H](C)[C@H](C)C2`, which “hERG current change (%, negative = inhibition) at 10uM” value is on record?
Its value is -66.8%.

`CC(=O)Nc1ccc(S(=O)(=O)NCCC(=O)Nc2cc(C)ccn2)cc1` was tested. Which “hERG current change (%, negative = inhibition) at 10uM” value did it give?
Its value is 7.68%.

For `O=C(NC1CCCC1)C1CCCN(S(=O)(=O)c2cnc[nH]2)C1` (stereo not shown), which “hERG current change (%, negative = inhibition) at 10uM” value is on record?
Its value is 15.3%.

With `CCOC(=O)C1CCN(c2c(NCc3ccc(C(=O)NCCOC)cc3)c(=O)c2=O)CC1` as the compound, how does the “hERG current change (%, negative = inhibition) at 10uM” value read?
Its value is -7.38%.

Which “hERG current change (%, negative = inhibition) at 10uM” value does the source give for `Cc1cc(C)cc(NC(=O)NCC(O)COc2ccc([N+](=O)[O-])cc2)c1` (stereo not shown) here?
Its value is -42.3%.

`CCN(CC(=O)NCc1cccs1)S(=O)(=O)c1ccc(F)cc1` was tested. Which “hERG current change (%, negative = inhibition) at 10uM” value did it give?
Its value is -85%.

Which “hERG current change (%, negative = inhibition) at 10uM” value does the source give for `O=C(c1ccco1)c1cn[nH]c1-c1ccc(Cl)cc1O` here?
The value was -8.52%.

For `O=C(C1CCN(C2CCN(Cc3ccsc3)CC2)CC1)N1CCOCC1`, which “hERG current change (%, negative = inhibition) at 10uM” value is on record?
Its value is -3.8%.

For `CC(C)(C)c1ccc(Cn2nnc3c(=O)[nH]c(C4CCN(C(=O)Cc5cccs5)CC4)nc32)cc1`, which “hERG current change (%, negative = inhibition) at 10uM” value is on record?
Its value is -4.81%.

Which “hERG current change (%, negative = inhibition) at 10uM” value does the source give for `Cc1ccc(Cl)cc1NC(=O)COC(=O)C1CCCC1` here?
Its value is -75.8%.

How did the “hERG current change (%, negative = inhibition) at 10uM” value turn out when `O=C(Nc1ccccc1)c1ccc(-c2ccc([N+](=O)[O-])cc2)o1` was run?
The value was 4.73%.

`CN1CCCN(S(=O)(=O)c2cccc(C#N)c2)CC1.Cl` was tested. Which “hERG current change (%, negative = inhibition) at 10uM” value did it give?
Its value is 6.61%.

Which “hERG current change (%, negative = inhibition) at 10uM” value does the source give for `CC(C(=O)NCC(=O)Nc1ccc(F)c(F)c1F)N1CCN(c2ccc(O)cc2)CC1` (stereo not shown) here?
Its value is -6.1%.

How did the “hERG current change (%, negative = inhibition) at 10uM” value turn out when `Cc1ccc(NC(=S)N(CCCN2CCOCC2)Cc2ccco2)cc1` was run?
Its value is 4.36%.

Which “hERG current change (%, negative = inhibition) at 10uM” value does the source give for `Cc1ccc(C(=O)N/C(=C\c2cccs2)C(=O)NCc2ccncc2)cc1` here?
Its value is -52.9%.

Which “hERG current change (%, negative = inhibition) at 10uM” value does the source give for `Cc1ccc(C)c(S(=O)(=O)N2CCCCC2CCNC(=O)C(=O)NCc2ccccn2)c1` (stereo not shown) here?
The value was -19.8%.

For `Cc1cc(Cl)c(S(=O)(=O)NCc2cccnc2)cc1OCC(=O)NC1CCCCC1`, which “hERG current change (%, negative = inhibition) at 10uM” value is on record?
The value was -53.2%.

Which “hERG current change (%, negative = inhibition) at 10uM” value does the source give for `COc1cc(N=CC2=C(O)c3ccccc3C2=O)cc(OC)c1` here?
The value was 8.36%.

For `CC1(C)CC2(CC(c3ccccc3)Oc3cc(O)ccc32)NC(=O)N1` (stereo not shown), which “hERG current change (%, negative = inhibition) at 10uM” value is on record?
Its value is 3.54%.

Which “hERG current change (%, negative = inhibition) at 10uM” value does the source give for `CCN(CC(=O)NCc1cccs1)S(=O)(=O)c1ccccc1Cl` here?
The value was -11.3%.

Which “hERG current change (%, negative = inhibition) at 10uM” value does the source give for `O=[N+]([O-])c1ccc(CSc2nnc(Cc3ccccc3)n2-c2ccc(F)cc2)cc1` here?
The value was -48.7%.

With `Clc1ccc(Nc2ccc(NCc3ccccc3)nn2)cc1` as the compound, how does the “hERG current change (%, negative = inhibition) at 10uM” value read?
Its value is -37.8%.

Which “hERG current change (%, negative = inhibition) at 10uM” value does the source give for `Cc1cc(C)cc(NC(=S)N(CCN(C)C)Cc2cccs2)c1` here?
The value was -25.1%.

`CC[n+]1c(/C=C/N(C)c2ccccc2)oc2ccccc21.O=S(=O)([O-])CCO` was tested. Which “hERG current change (%, negative = inhibition) at 10uM” value did it give?
Its value is 0.826%.

With `Cc1c(NC(=O)c2ccc(Cl)nc2)cccc1-c1nc2cccnc2s1` as the compound, how does the “hERG current change (%, negative = inhibition) at 10uM” value read?
The value was -48.1%.

For `O=C(/C=C/c1ccccc1)N/C(=C\c1ccco1)C(=O)O`, which “hERG current change (%, negative = inhibition) at 10uM” value is on record?
Its value is 19.6%.

With `COc1cc(CN2CCC(CCC(=O)NC3CC3)CC2)cc(Cl)c1OC` as the compound, how does the “hERG current change (%, negative = inhibition) at 10uM” value read?
Its value is -55.4%.

With `CSCCC(NS(=O)(=O)c1ccccc1)C(=O)OCc1cc(=O)oc2cc(O)ccc12` (stereo not shown) as the compound, how does the “hERG current change (%, negative = inhibition) at 10uM” value read?
The value was -57.3%.

Which “hERG current change (%, negative = inhibition) at 10uM” value does the source give for `Cl.OC(COCCC12CC3CC(CC(C3)C1)C2)CN1CCCC1` (stereo not shown) here?
The value was -30.3%.

`C/C(=N\Nc1nncc2ccccc12)c1ccc(OCC(=O)N(C)C)cc1` was tested. Which “hERG current change (%, negative = inhibition) at 10uM” value did it give?
The value was 8.27%.

For `CN(C)C(=O)C(Sc1ccc(S(=O)(=O)N2CCCC2)cn1)c1ccccc1` (stereo not shown), which “hERG current change (%, negative = inhibition) at 10uM” value is on record?
The value was -13.4%.

Which “hERG current change (%, negative = inhibition) at 10uM” value does the source give for `Cn1c(NCc2ccccc2)nc2c1c(=O)n(Cc1ccc(Br)cc1)c(=O)n2C` here?
Its value is 4.56%.

With `COCCN(C(=S)Nc1ccc(OC)c(Cl)c1)C1CCN(C(C)C)CC1` as the compound, how does the “hERG current change (%, negative = inhibition) at 10uM” value read?
The value was -35.9%.

How did the “hERG current change (%, negative = inhibition) at 10uM” value turn out when `CCn1cc(C(=O)N2CCN(c3ccccc3F)CC2)c(=O)c2ccc(C)nc21` was run?
Its value is -5.94%.

How did the “hERG current change (%, negative = inhibition) at 10uM” value turn out when `O=C(CN1CCN(Cc2ccc(Cl)cc2)C1=O)NCc1cccs1` was run?
Its value is -57.6%.

For `O=C(NCC1CCCO1)c1ccc2ccccc2n1` (stereo not shown), which “hERG current change (%, negative = inhibition) at 10uM” value is on record?
Its value is -3.04%.

How did the “hERG current change (%, negative = inhibition) at 10uM” value turn out when `COc1ccc(C(=O)N2CCN(C3CCN(Cc4ccccc4)CC3)CC2)cc1OC` was run?
The value was -42.8%.

Which “hERG current change (%, negative = inhibition) at 10uM” value does the source give for `O=C1CN(CC(=O)Nc2ccc(SC(F)F)cc2)CCN1` here?
Its value is -32.6%.

`Cl.Fc1ccccc1C(c1nnnn1Cc1ccc2c(c1)OCO2)N1CCN(Cc2ccco2)CC1` (stereo not shown) was tested. Which “hERG current change (%, negative = inhibition) at 10uM” value did it give?
The value was -56.4%.
